# From the supplement of paper PMC8728848
# This excerpt belongs to a sample that is enriched for the strongest signals.
# Columns and labels:
# Assay in all cases: glycan array binding signal (z-score within array); higher = stronger binding
# Details in all cases: glycan notation: IUPAC condensed, linker removed
# [1] = target: Man(a1-2)Man(a1-3)[Man(a1-2)Man(a1-6)]Man
# Outline: (§1)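 Glycan array data came from 3228 arrays in the Consortium for Functional Glycomics database, and only arrays with an available protein sequence were kept. Glycan names were put into IUPAC-condensed notation, and columns mapping to the same glycan were averaged. The binding signal is a within-array Z-score, averaged across arrays of one protein sequence run at different concentrations or buffers and across linkers. A negative Z-score can be read as non-binding.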
# [2] = target: Man(a1-2)Man(a1-3)[Man(a1-2)Man(a1-6)]Man(a1-6)[Man(a1-2)Man(a1-2)Man(a1-3)]Man
# Outline: as §1
# [3] = target: Man(a1-2)Man(a1-6)[Man(a1-3)]Man(a1-6)[Man(a1-2)Man(a1-2)Man(a1-3)]Man(b1-4)GlcNAc(b1-4)GlcNAc
# Outline: as §1
# [4] = target: Man(a1-3)[Man(a1-6)]Man(a1-6)[Man(a1-3)]Man
# Outline: as §1
# [5] = target: Neu5Ac(a2-3)Gal(b1-3)GalNAc(b1-3)Gal(a1-4)Gal(b1-4)Glc
# Outline: as §1
# [6] = target: Neu5Ac(a2-3)Gal(b1-3)GlcNAc(b1-3)Gal(b1-3)GlcNAc
# Outline: as §1
# [7] = target: Neu5Ac(a2-3)Gal(b1-3)GlcNAc6S
# Outline: as §1
# [8] = target: Neu5Ac(a2-3)Gal(b1-3)[Fuc(a1-4)]GlcNAc
# Outline: as §1
# [9] = target: Neu5Ac(a2-3)Gal(b1-3)[Fuc(a1-4)]GlcNAc(b1-3)Gal(b1-3)[Fuc(a1-4)]GlcNAc
# Outline: as §1
# [10] = target: Neu5Ac(a2-3)Gal(b1-4)GlcNAc(b1-2)Man(a1-3)[Neu5Ac(a2-3)Gal(b1-4)GlcNAc(b1-2)Man(a1-6)]Man(b1-4)GlcNAc(b1-4)[Fuc(a1-6)]GlcNAc
# Outline: as §1
# [11] = target: Neu5Ac(a2-3)Gal(b1-4)GlcNAc(b1-2)[Neu5Ac(a2-3)Gal(b1-4)GlcNAc(b1-6)]Man(a1-6)[Neu5Ac(a2-3)Gal(b1-4)GlcNAc(b1-2)Man(a1-3)][GlcNAc(b1-4)]Man(b1-4)GlcNAc(b1-4)GlcNAc
# Outline: as §1
# [12] = target: Neu5Ac(a2-3)Gal(b1-4)GlcNAc(b1-3)Gal(b1-4)GlcNAc(b1-6)[Gal(b1-3)]GalNAc
# Outline: as §1
# [13] = target: Neu5Ac(a2-3)Gal(b1-4)GlcNAc(b1-6)GalNAc
# Outline: as §1
# [14] = target: Neu5Ac(a2-3)Gal(b1-4)[Fuc(a1-3)]GlcNAc6S
# Outline: as §1
# [15] = target: Neu5Ac(a2-3)[GalNAc(b1-4)]Gal(b1-4)Glc
# Outline: as §1
# [16] = target: Neu5Ac(a2-3)[GalNAc(b1-4)]Gal(b1-4)GlcNAc(b1-3)GalNAc
# Outline: as §1
# [17] = target: Neu5Ac(a2-6)Gal(b1-4)GlcNAc(b1-2)Man(a1-3)[Neu5Ac(a2-6)Gal(b1-4)GlcNAc(b1-2)Man(a1-6)]Man(b1-4)GlcNAc(b1-4)[Fuc(a1-6)]GlcNAc
# Outline: as §1
# [18] = target: Neu5Ac(a2-6)Gal(b1-4)GlcNAc(b1-3)Gal(b1-4)GlcNAc(b1-3)[Neu5Ac(a2-6)Gal(b1-4)GlcNAc(b1-3)Gal(b1-4)GlcNAc(b1-6)]GalNAc
# Outline: as §1
# [19] = target: Neu5Ac(a2-6)Gal(b1-4)GlcNAc(b1-3)Gal(b1-4)[Fuc(a1-3)]GlcNAc(b1-3)Gal(b1-4)[Fuc(a1-3)]GlcNAc
# Outline: as §1
# [20] = target: Neu5Ac(a2-6)Gal(b1-4)GlcNAc(b1-6)[Gal(b1-3)]GalNAc
# Outline: as §1
# [21] = target: Neu5Ac(a2-6)Gal(b1-4)GlcNAc6S
# Outline: as §1
# [22] = target: Neu5Ac(a2-6)GalNAc(b1-4)GlcNAc6S
# Outline: as §1
# Neu5Ac(a2-8)Neu5Ac = target: Neu5Ac(a2-8)Neu5Ac
# Outline: as §1
# [23] = target: Neu5Ac(a2-8)Neu5Ac(a2-8)Neu5Ac
# Outline: as §1
# [24] = target: Neu5Ac(a2-8)Neu5Ac(a2-8)Neu5Ac(a2-3)[GalNAc(b1-4)]Gal(b1-4)Glc
# Outline: as §1
# [25] = target: Neu5Gc(a2-3)Gal(b1-3)[Fuc(a1-4)]GlcNAc
# Outline: as §1
# [26] = target: Neu5Gc(a2-3)Gal(b1-4)GlcNAc
# Outline: as §1
# [27] = target: Neu5Gc(a2-8)Neu5Ac(a2-3)Gal(b1-4)GlcNAc
# Outline: as §1
binder,measurement,setting,value
Pwp2 (Candida glabrata) (protein) MGSSHHHHHHSSGLVPRGSHMASKNPVELNNVCTFPNDYGRIPGFTVLVGRLGLLISASDYKELLRYPGAFLIATQDTMTTSPNFELTGFPFFTGLYGLTVFPLDLLVELRGYFVPPNSGQYTFTLSDSDDAAIIFLGNPSAFPCGDLQNWPKPSEEDITVTDHLFPSRTLYLIEGVAYPMRIAYYNGIGAGRLNAAFIDPSGTRHTNWEGYIWQYDPCSTCTYS,glycan array binding signal (z-score),[1],-0.477
same,glycan array binding signal (z-score),[2],-0.722
same,glycan array binding signal (z-score),[3],-0.467
same,glycan array binding signal (z-score),[4],5.45
same,glycan array binding signal (z-score),[5],-0.307
same,glycan array binding signal (z-score),[6],-0.269
same,glycan array binding signal (z-score),[7],-0.456
same,glycan array binding signal (z-score),[8],0.549
same,glycan array binding signal (z-score),[9],4
same,glycan array binding signal (z-score),[10],0.96
same,glycan array binding signal (z-score),[11],4.22
same,glycan array binding signal (z-score),[12],1.44
same,glycan array binding signal (z-score),[13],4.01
same,glycan array binding signal (z-score),[14],0.309
same,glycan array binding signal (z-score),[15],0.443
same,glycan array binding signal (z-score),[16],0.085
same,glycan array binding signal (z-score),[17],1.79
same,glycan array binding signal (z-score),[18],-0.059
same,glycan array binding signal (z-score),[19],-0.077
same,glycan array binding signal (z-score),[20],3.56
same,glycan array binding signal (z-score),[21],-0.426
same,glycan array binding signal (z-score),[22],4.86
same,glycan array binding signal (z-score),Neu5Ac(a2-8)Neu5Ac,-0.04
same,glycan array binding signal (z-score),[23],-0.203
same,glycan array binding signal (z-score),[24],0.537
same,glycan array binding signal (z-score),[25],-0.072
same,glycan array binding signal (z-score),[26],0.982
same,glycan array binding signal (z-score),[27],-0.437
